# In PubChem BioAssay (Tox21):
# Values without a mark were called inactive. Inconclusive results are not listed. Where a call stands in place of a potency, no number is given. Activity calls are given as the source filed them. Unless noted, the call rests on the fitted dose curve; in most records, active means well fitted curve in the direction sought with a large enough effect in the repeat runs; inconclusive means weak or mixed curves; inactive means no such curve, though single readings can be large; an effect the other way counts as inactive or inconclusive.
# How the values were obtained:
# [1] = qHTS assay to identify small molecule antagonists of the estrogen receptor alpha (ER-alpha) signaling pathway using the BG1 cell line in the presence of 0.1 nM 17-beta-estradiol - cell viability counter screen (AID 1259241); further: nearly all actives have a fitted effect of over 40% in size
# Outline: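 VM7Luc4E2 cells (endogenous ER-alpha, 4×ERE-luciferase), hormone-starved 5 days in charcoal-stripped FBS, were treated with compounds plus 0.1 nM 17beta-estradiol for 22 hr at 37C; viability read in same wells as CellTiter-Fluor live-cell protease fluorescence.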
# [2] = qHTS assay to identify small molecule antagonists of the androgen receptor (AR) signaling pathway using the MDA cell line in the presence of 0.5 nM R1881 - cell viability counter screen (AID 1259242); further: nearly all actives have a fitted effect of over 45% in size
# Outline: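 Concentration-response screen of compounds for toxicity in MDA-kb2 reporter cells: 16 hr at 37C with 0.5 nM R1881, endpoint live-cell protease fluorescence measured in the reporter wells.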
# [3] = target: Estrogen receptor (Homo sapiens) (UniProt P03372); assay: qHTS assay to identify small molecule antagonists of the estrogen receptor alpha (ER-alpha) signaling pathway using the BG1 cell line in the presence of 0.1 nM 17-beta-estradiol (AID 1259244); further: nearly all actives have a fitted effect of over 50% in size; further: potency means the concentration at half of the fitted maximal effect
# Outline: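 Compounds were tested against 0.1 nM (final) 17beta-estradiol in VM7Luc4E2 cells, which express full-length ER-alpha and an ERE-luciferase reporter; luminescence was recorded following 22 h exposure.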
# [4] = qHTS assay to identify small molecule phospholipidosis (PLD) inducers (AID 1259344; active means well fitted curve in the direction sought with a large enough effect; an effect the other way counts as inactive or inconclusive)
# Outline: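 After 4 h attachment on collagen I, HepG2 cells were dosed with compound alongside LipidTOX Red, kept 24 h at 37 C, fixed, and imaged for lamellar phospholipid pits.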
# [5] = qHTS assay to identify small molecule HDAC inhibitors (AID 1259364);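 further: wild-type HCT-116 cells with endogenous class I/II HDAC activity; top concentration of the series differs between compounds; nearly all actives have a fitted effect of over 45% in size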
# Outline: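 Screening used wild-type human colon HCT-116 cells incubated overnight, dosed with compounds for 2 hours, and assayed with a homogeneous luminogenic HDAC I/II reagent for 30 minutes at room temperature.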
# [6] = qHTS assay to identify small molecule HDAC inhibitors - cell viability counter screen (AID 1259365); further: series mostly up to about 92 µM; nearly all actives have a fitted effect of over 50% in size
# Outline: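 Wild-type HCT-116 cells were seeded at 1,500 per well, incubated overnight at 37 C, then exposed to compounds in DMSO for 2hr. Viability was read by CellTiter-Glo luminescence after 30min at room temperature.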
# [7] = qHTS assay to identify small molecule agonists of the sonic hedgehog signaling (Shh) pathway - cell viability counter screen (AID 1259366); further: nearly all actives have a fitted effect of over 50% in size
# Outline: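 NIH/3T3-derived 3T3 Gli1-Luc cells (stable Gli1-responsive firefly luciferase reporter) were seeded, rested 4 hr at 37 C/5% CO2, then exposed to compounds in DMSO for 24 hr; viability was read by CellTiter-Fluor fluorescence in the same wells.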
# [8] = qHTS assay to identify small molecule antagonists of the sonic hedgehog signaling (Shh) pathway - cell viability counter screen (AID 1259367); further: nearly all actives have a fitted effect of over 55% in size
# Outline: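 Conditioned medium drove Shh signaling in 3T3 Gli1-Luc cells exposed to compounds at 37C and 5% CO2. Viability was determined from CellTiter-Fluor fluorescence, with reagent incubated 1 hr after 23 hr of treatment.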
# [9] = qHTS assay to identify small molecule antagonists of the sonic hedgehog signaling (Shh) pathway (AID 1259369; calls by dose curve; further: nearly all actives have a fitted effect of over 45% in size)
# Outline: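 NIH/3T3 stable Gli1-Luc clone, 2,000 cells/well, 4hr settle; cpd + conditioned medium 24hr; Luc reagent 30min RT; luminescence.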
# [10] = target: Estrogen receptor beta (Homo sapiens) (UniProt Q92731); assay: qHTS assay to identify small molecule agonists of the estrogen receptor beta (ER-beta) signaling pathway (AID 1259377; active means well fitted activation curve with a large enough effect in the signal ratio in the repeat runs, not every such curve was filed as active; the % refers to the signal ratio)
# Outline: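 ER-beta-UAS-bla HEK293T (GripTite) cells carrying a UAS-driven beta-lactamase reporter, in medium with 2% charcoal-stripped FBS, were exposed to compounds for 16 hr at 37C; LiveBLAzer B/G FRET substrate was then added and fluorescence read after 2 hours at room temperature.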
# [11] = target: Estrogen receptor beta (Homo sapiens) (UniProt Q92731); assay: qHTS assay to identify small molecule antagonists of the estrogen receptor beta (ER-beta) signaling pathway (AID 1259378; active means well fitted inhibition curve with a large enough effect in the signal ratio in the repeat runs, not every such curve was filed as active; the % refers to the signal ratio)
# Outline: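 ER-beta-UAS-bla HEK293T (GripTite) cells in 2% charcoal-stripped FBS medium were preincubated 6 hr at 37C, dosed with compound, then stimulated with 1 nM E2 (final) for 16 hr; beta-lactamase reporter read by B/G FRET fluorescence after 2 hr substrate loading.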
# [12] = qHTS assay to identify small molecule agonists of the androgen receptor (AR) signaling pathway in the presence of an antagonist - cell viability counter screen (AID 1259379);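 further: MDA-kb2 human breast cancer cells carrying an MMTV luciferase reporter; series mostly up to about 92 µM; nearly all actives have a fitted effect of over 25% in size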
# Outline: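 MDA-kb2 viability measured by CellTiter-Fluor fluorescence in the same wells as the luciferase signal; nilutamide 3.0uM final; 15-point compound titration; 16 hr at 37C.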
# [13] = qHTS assay to identify small molecule antagonists of the estrogen receptor beta (ER-beta) signaling pathway - cell viability counter screen (AID 1259382); further: series mostly up to about 92 µM; nearly all actives have a fitted effect of over 55% in size
# Outline: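 Readout: luminescence, CellTiter-Glo, same wells as bla assay. System: ER-beta-UAS-bla GripTite HEK293T, 2% charcoal-stripped FBS. Exposure: compounds plus 1nM 17-beta-estradiol, 16 hr, 37C.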
# [14] = target: Estrogen receptor (Homo sapiens) (UniProt P03372); assay: qHTS assay to identify small molecule agonists of the estrogen receptor alpha (ER-alpha) signaling pathway in the presence of an antagonist (AID 1259383; calls by dose curve; further: top concentration of the series differs between compounds; nearly all actives have a fitted effect of over 15% in size)
# Outline: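 Quantitative HTS confirmation: compounds titrated at 15 concentrations onto estrogen-deprived VM7Luc4E2 cells carrying a four-ERE luciferase construct, with ICI-182,780 present at 10.0nM final. Signal is luminescence after 22hr exposure.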
# [15] = qHTS assay to identify small molecule agonists or antagonists of the thyroid stimulating hormone receptor (TSHR) signaling pathway - wild type cell line counter screen (AID 1259384; calls by dose curve; further: potency means the concentration at half of the fitted maximal effect)
# Outline: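 Wild-type HEK293 cells were plated 18 h at 37 C/5% CO2, pin-dosed with compound plus Ro20-1724 medium, held 30 min at room temperature, then given cAMP-d2 and anti-cAMP-cryptate; fluorescence was read after 1 h. Fifteen concentrations, triplicate.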
# [16] = target: Thyrotropin receptor (Homo sapiens) (UniProt P16473); assay: qHTS assay to identify small molecule antagonists of the thyroid stimulating hormone receptor (TSHR) signaling pathway (AID 1259385; calls by dose curve; further: nearly all actives have a fitted effect of over 20% in size; further: potency means the concentration at half of the fitted maximal effect)
# Outline: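 TSHR-HEK293 cells were plated and held 18 h at 37C/5% CO2, then given compound plus Ro20-1724 and stimulated with TSH at 1.5 ng/mL final. After 30 min at room temperature, cAMP was detected with cAMP-d2/anti-cAMP-cryptate (1 h) by fluorescence.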
# [17] = qHTS assay to identify small molecule agonists of the sonic hedgehog signaling (Shh) pathway (AID 1259368; calls by dose curve; further: series mostly up to about 92 µM; nearly all actives have a fitted effect of over 15% in size)
# Outline: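 Hedgehog pathway agonism scored by increased firefly luciferase luminescence in 3T3Gli1-Luc cells treated 24 hr at 37 C; detection used a 30 min room-temperature reagent incubation.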
# [18] = qHTS assay to identify small molecule agonists of the estrogen receptor beta (ER-beta) signaling pathway - cell viability counter screen (AID 1259380); further: nearly all actives have a fitted effect of over 30% in size
# Outline: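 Measured: luminescence from CellTiter-Glo after 30 min at room temperature, added to wells already read for the LiveBLAzer FRET reporter (2 hr substrate); ER-beta-UAS-bla HEK293T cells had 16 hr compound treatment at 37C, 5% CO2.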
# [19] = target: Androgen receptor (Homo sapiens) (UniProt P10275); assay: qHTS assay to identify small molecule agonists of the androgen receptor (AR) signaling pathway in the presence of an antagonist (AID 1259381; calls by dose curve; further: nearly all actives have a fitted effect of over 15% in size)
# Outline: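 Luminescent ONE-Glo read, 30min at room temperature, follows 16hr compound exposure (15 concentrations) of MDA-kb2 cells at 37C, 0% CO2, with nilutamide added at 3.0uM final.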
# Estrogen receptor (Homo sapiens), sequence (P03372 whole entry, looked up): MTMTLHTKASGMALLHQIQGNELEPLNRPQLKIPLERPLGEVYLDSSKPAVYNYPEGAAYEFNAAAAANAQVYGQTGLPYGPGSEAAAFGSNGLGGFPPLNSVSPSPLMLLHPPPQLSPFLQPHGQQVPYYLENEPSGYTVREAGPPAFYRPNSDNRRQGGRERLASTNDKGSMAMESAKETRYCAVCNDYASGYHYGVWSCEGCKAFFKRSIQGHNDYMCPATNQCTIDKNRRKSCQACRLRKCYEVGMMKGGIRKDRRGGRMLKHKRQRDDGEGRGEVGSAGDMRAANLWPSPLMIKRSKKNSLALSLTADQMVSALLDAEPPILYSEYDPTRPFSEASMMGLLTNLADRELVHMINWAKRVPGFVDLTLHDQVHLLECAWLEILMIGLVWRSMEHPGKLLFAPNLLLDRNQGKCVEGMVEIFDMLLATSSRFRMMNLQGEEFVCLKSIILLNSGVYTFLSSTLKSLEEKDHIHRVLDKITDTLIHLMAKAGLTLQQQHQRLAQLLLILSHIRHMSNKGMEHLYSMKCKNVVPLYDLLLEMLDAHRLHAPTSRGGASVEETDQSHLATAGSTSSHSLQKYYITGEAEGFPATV
# Thyrotropin receptor (Homo sapiens), sequence (P16473 whole entry, looked up): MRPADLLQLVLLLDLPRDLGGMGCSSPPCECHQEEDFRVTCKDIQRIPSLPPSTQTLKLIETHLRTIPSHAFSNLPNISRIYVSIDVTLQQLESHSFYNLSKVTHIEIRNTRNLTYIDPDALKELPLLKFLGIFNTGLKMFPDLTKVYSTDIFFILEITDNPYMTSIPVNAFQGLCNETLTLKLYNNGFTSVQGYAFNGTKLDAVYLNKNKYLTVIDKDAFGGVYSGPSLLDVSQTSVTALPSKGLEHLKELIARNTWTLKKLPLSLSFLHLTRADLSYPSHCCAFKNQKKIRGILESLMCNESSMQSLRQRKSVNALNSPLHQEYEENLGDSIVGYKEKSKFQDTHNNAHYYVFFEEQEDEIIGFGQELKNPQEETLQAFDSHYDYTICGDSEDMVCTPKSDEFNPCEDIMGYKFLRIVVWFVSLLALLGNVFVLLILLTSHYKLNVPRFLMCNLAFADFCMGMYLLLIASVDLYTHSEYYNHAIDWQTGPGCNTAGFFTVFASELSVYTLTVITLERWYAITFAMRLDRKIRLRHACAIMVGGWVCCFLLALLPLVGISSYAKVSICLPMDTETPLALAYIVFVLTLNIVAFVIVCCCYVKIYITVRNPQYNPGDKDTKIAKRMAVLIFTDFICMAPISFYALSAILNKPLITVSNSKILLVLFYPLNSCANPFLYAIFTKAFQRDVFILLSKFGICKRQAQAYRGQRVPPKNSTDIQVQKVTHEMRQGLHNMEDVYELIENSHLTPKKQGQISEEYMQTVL
# Estrogen receptor beta (Homo sapiens), sequence (Q92731 whole entry, looked up): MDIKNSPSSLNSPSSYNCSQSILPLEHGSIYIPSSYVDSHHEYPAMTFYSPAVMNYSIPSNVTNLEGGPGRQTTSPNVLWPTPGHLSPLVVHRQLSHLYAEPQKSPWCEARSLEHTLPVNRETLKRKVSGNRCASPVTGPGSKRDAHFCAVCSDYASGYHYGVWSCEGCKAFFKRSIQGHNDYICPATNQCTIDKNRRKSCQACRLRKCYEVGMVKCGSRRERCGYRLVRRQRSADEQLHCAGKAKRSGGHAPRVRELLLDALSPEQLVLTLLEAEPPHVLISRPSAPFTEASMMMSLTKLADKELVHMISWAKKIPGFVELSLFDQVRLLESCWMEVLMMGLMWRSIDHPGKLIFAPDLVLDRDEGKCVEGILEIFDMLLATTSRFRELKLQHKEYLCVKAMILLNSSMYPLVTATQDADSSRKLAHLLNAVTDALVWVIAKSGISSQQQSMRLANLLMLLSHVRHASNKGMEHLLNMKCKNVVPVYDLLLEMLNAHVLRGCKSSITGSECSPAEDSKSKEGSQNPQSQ
# Androgen receptor (Homo sapiens), sequence (P10275 whole entry, looked up): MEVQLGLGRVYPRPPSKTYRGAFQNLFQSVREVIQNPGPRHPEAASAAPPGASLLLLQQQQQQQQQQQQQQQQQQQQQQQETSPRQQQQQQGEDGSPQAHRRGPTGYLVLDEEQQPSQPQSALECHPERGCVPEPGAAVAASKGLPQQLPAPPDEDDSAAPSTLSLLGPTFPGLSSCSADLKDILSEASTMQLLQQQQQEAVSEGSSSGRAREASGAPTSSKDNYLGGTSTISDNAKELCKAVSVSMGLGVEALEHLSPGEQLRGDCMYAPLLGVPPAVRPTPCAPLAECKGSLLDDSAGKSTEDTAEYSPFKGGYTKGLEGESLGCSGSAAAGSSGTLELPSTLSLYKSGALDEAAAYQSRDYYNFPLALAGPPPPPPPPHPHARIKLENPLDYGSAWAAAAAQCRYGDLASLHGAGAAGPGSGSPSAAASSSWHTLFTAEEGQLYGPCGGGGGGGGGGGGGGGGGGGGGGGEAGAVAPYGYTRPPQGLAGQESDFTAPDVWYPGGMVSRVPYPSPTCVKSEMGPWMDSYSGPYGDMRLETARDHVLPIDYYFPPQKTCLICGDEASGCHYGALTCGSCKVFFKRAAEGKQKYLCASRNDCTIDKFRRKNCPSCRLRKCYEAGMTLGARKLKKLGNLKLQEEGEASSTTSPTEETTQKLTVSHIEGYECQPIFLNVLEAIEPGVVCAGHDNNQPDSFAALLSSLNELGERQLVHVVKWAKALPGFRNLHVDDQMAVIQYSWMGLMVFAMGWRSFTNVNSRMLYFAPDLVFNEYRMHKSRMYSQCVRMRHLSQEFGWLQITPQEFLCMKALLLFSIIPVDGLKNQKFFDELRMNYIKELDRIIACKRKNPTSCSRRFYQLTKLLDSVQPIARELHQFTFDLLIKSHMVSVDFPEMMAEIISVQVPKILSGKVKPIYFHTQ
Structure (SMILES),outcome [1],outcome [2],Potency [3],PLD induction [4],Potency [5],outcome [6],Potency [7],Potency [8],Potency [9],outcome [10],Potency [11],Potency [12],Potency [13],Potency [14],Potency [15],Potency [16],outcome [4],outcome [17],Potency [18],Potency [19]
CNCC(=O)c1ccc(O)c(O)c1,inactive,inactive,inactive,-2.28% [at 7.66 µM],inactive,inactive,inactive,inactive,inactive,inactive,inactive,inactive,inactive,inactive,4.22 µM (active),inactive,–,–,–,–
[O]=[Cd],inactive,inactive,inactive,–,inactive,inactive,inactive,inactive,–,–,–,inactive,inactive,inactive,inactive,inactive,inactive,inactive,–,–
COc1cc2c(cc1OC)[C@@]13CCN4CC5=CCO[C@H]6CC(=O)N2[C@H]1[C@H]6[C@H]5C[C@H]43,inactive,inactive,inactive,–,inactive,inactive,–,–,–,–,–,inactive,inactive,inactive,inactive,inactive,inactive,–,–,–
Cc1ncc2n1-c1ccc(Cl)cc1C(c1ccccc1F)=NC2,inactive,inactive,10.6 µM (active),–,inactive,–,inactive,–,–,–,–,inactive,inactive,inactive,inactive,inactive,inactive,–,–,–
CCN(Cc1ccc(Cl)nc1)/C(=C/[N+](=O)[O-])NC,inactive,inactive,inactive,–,inactive,inactive,inactive,inactive,inactive,inactive,inactive,inactive,inactive,inactive,inactive,inactive,inactive,inactive,inactive,–
NC(=O)c1cc([N+](=O)[O-])cc([N+](=O)[O-])c1,inactive,inactive,inactive,–,inactive,inactive,inactive,inactive,–,–,inactive,inactive,inactive,inactive,inactive,inactive,inactive,inactive,inactive,–
Clc1cccc(N2CCNCC2)c1,inactive,inactive,inactive,–,inactive,inactive,inactive,–,–,inactive,inactive,inactive,inactive,inactive,inactive,inactive,inactive,inactive,–,–
COC(=O)C(c1ccccc1)C1CCCCN1 (configuration not stated),inactive,inactive,inactive,–,inactive,inactive,inactive,inactive,inactive,inactive,inactive,inactive,inactive,inactive,inactive,inactive,inactive,inactive,inactive,inactive
CCOP(=S)(OCC)SCSc1ccc(Cl)cc1,inactive,inactive,inactive,-3.38% [at 7.66 µM],inactive,–,inactive,inactive,inactive,inactive,inactive,inactive,inactive,inactive,inactive,30.6 µM (active),–,inactive,inactive,–
